# An excerpt weighted towards active compounds, which were near 0.84% of everything screened.
# G6PDH CS = L. mesenteroides G6PDH inhibition counter-screen. AID 1020. Purified L. mesenteroides G6PDH, diaphorase/resazurin coupled fluorescence, 45 min. inhibition, % at 5 µM. hit rate 0.12% among 200,000; in the data active = inhibition above about 50%
# p97 ATPase inh = human p97 ATPase inhibition; P55072; recombinant p97 ATPase, Kinase-Glo ATP luminescence, 3 h; inhibition, % at 8 µM; hit rate 0.42% among 220,000; AID 1481; in the data active = inhibition above about 15%;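 note: 0% = DMSO vehicle and 100% = wells lacking enzyme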
# S1P3 antag = antagonists of human S1P3 receptor; CHO S1P3 NFAT-BLA reporter, FRET fluorescence, antagonist mode; inhibition, % at 4.98 µM; hit rate 0.27% among 170,000; AID 485;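 active = inhibition above the plate cutoff, the mean inhibition of test wells on that plate plus 3 SD, cut at about 28% in these data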;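 note: cells challenged with S1P at its EC80 of 0.8 µM; blue over green emission ratio from cleaved BLA substrate after 4 h stimulation; 0% = S1P-stimulated wells and 100% = unstimulated DMSO-only wells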
# Target sequence (Q99500 whole entry, looked up): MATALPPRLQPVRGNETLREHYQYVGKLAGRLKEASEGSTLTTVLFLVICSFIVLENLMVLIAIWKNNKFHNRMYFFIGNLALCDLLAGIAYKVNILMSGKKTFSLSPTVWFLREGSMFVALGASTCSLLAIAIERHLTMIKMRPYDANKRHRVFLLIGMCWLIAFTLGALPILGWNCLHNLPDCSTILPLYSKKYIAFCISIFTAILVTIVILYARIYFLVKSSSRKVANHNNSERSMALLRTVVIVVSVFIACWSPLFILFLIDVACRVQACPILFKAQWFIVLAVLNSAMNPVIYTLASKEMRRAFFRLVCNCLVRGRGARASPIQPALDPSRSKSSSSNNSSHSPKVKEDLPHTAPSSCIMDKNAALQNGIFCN
# DTT redox prof = compounds producing H2O2 with reducing agent – biochemical, NIH compound library profiling, artefact control for MLSCN library redox annotation, primary screen | DTT-dependent redox cycling H2O2, phenol red/HRP absorbance; 100% = 100 µM peroxide control, 0% = buffer | hit rate 0.03% among 200,000 | activation, % at 10 µM | AID 878;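 active = activation of at least 50% relative to the plate's high and low controls in the primary single-dose screen; inactive = activation below 50%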;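 note: compound incubated with DTT at 0.8 mM final as the reducing agent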
# Tb hexokinase = T. brucei hexokinase 1 inhibition; recombinant TbHK1, G6PDH-coupled NADH A340; inhibition, % at 10 µM; hit rate 0.11% among 220,000;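 active = inhibition of 50% or more in the single-dose primary screen; inactive = inhibition below 50%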
# p97 inh conf = human p97 ATPase inhibition, confirmation. recombinant p97 ATPase, Kinase-Glo ATP luminescence. shares compounds with p97 ATPase inh. hit rate 44% among 760. inhibition, % at 8 µM;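 active = percent inhibition of p97 ATPase above a set limit, the primary screen's mean plus 3 SD, cut at about 15% in these data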;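 note: 0% = DMSO wells and 100% = wells lacking p97 protein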
# Starred values were filed as active, the others as inactive; / = no result shown.
SMILES,G6PDH CS,p97 ATPase inh,S1P3 antag,DTT redox prof,Tb hexokinase,p97 inh conf
Cc1ccc(C2N=C(N)Nc3nc(=O)c4ccccc4n32)cc1 (configuration not stated),/,-4,-9,/,-16,/
Oc1ccc(/C=N/NC(=S)Nc2cccnc2)c(O)c1O,/,20*,2,/,43,20*
CCCCn1c(NS(=O)(=O)c2ccccc2)c(S(=O)(=O)c2ccc(C)cc2)c2nc3ccccc3nc21,11,25*,-11,100*,6,29*
O=S(=O)(CC(O)COc1ccccc1Cl)c1ccccc1 (configuration not stated),2,-10,/,2,13,/
CCOC(=O)C1CCCN(S(=O)(=O)c2cn(C)c(=O)n(C)c2=O)C1 (configuration not stated),-2,17*,-1,0,3,3
O=C1CSC(c2cccnc2)N1c1ccc(Cl)cc1 (configuration not stated),-1,1,-4,-1,0,/
CC(C)N(C(=O)Nc1ccc2nsnc2c1)C(C)C,52*,42*,-14,0,-10,17*
COC(=O)c1ccc(C2C(C#N)=C(N)Oc3cc(C)n(C)c(=O)c32)cc1 (configuration not stated),2,3,-27,2,-4,/
CCOC(=O)CNC(=O)c1ccc2[nH]c3ccccc3c2c1,2,15*,-22,0,6,11
Oc1cccc(NC(=S)N=Nc2c(O)[nH]c3ccc(Br)cc23)c1,/,25*,-14,/,1,23*
O=[N+]([O-])c1cccc(/C=N/n2c(-c3cccnc3)n[nH]c2=S)c1,-2,6,-2,1,18,/
CC(C(=O)c1ccc(-c2ccccc2)cc1)[n+]1cccc(NC(=O)c2ccccc2)c1 (configuration not stated),/,20*,6,/,-2,18*
N#CCCn1[nH]c(-c2ccccc2)cc1=O,-8,22*,-1,0,1,5
CC(=O)Oc1cc2cccc(OC(C)=O)c(=O)c2c(OC(C)=O)c1OC(C)=O,12,29*,-7,-1,-3,4
N/C(=N\NC(=O)c1cccc(F)c1)c1cc2ccccc2oc1=O,/,16*,-12,/,-7,8
Cc1cccc(NC(=O)c2sc(NC(=O)c3ccco3)c(C#N)c2C)c1C,4,16*,15,0,0,10
CCOC(=O)c1c(N)c(C#N)cn1-c1ccccc1,-11,-5,13,1,2,/
O=c1[nH]c(/C(Cl)=C/c2cc(Cl)ccc2O)nc2cc(Cl)ccc12,-22,29*,-1,0,9,42*
CCCCOc1ccccc1NC(=O)c1scc2c1OCCO2,-2,16*,7,0,6,20*
Cn1c(SCc2ccccc2)nnc1-c1ccc2c(c1)OCO2,6,0,4,0,-3,/
CC1CCCCC1NC(=O)C1CCN(C(=O)c2sccc2-n2cccc2)CC1 (configuration not stated),13,8,-13,0,-1,/
CCOC(=O)Cn1c(=O)oc2cc(S(=O)(=O)Nc3ccc(N(CC)CC)cc3C)ccc21,0,-2,4,0,6,/
COc1ccc([N+](=O)[O-])cc1NC(=O)CCN1CCN(CCO)CC1,-7,7,6,0,-9,/
C=CCN1C(=O)N(/C=C/C)c2cccc3cccc1c23,-30,15*,-3,-1,-14,6
CC[N+](C)(C)CCN(Cc1ccc(Cl)cc1)c1ccccn1,9,15*,/,0,-4,3
SMILES,G6PDH CS,p97 ATPase inh,S1P3 antag,DTT redox prof,Tb hexokinase,p97 inh conf
CC(C)(C)CC(C)(C)NC(=S)Nc1ccc2nc(-c3ccccn3)c(-c3ccccn3)nc2c1,38,1,/,4,-15,/
Cc1cc(SCC(=O)Nc2ccc(O)cc2)n2nc(C)c(-c3ccccc3)c2n1,/,24*,-5,/,-12,8
O=C(Nc1ccc2c(c1)OCO2)C1CCN(S(=O)(=O)c2cccs2)CC1,7,0,/,3,-3,/
O=C(O)c1ccccc1SCC(=O)N1c2ccccc2Sc2ccccc21,9,66*,-3,1,-4,-1
CCC(C)c1ccc(C2C3=C(Nc4nc(N)[nH]c(=O)c42)c2ccccc2C3=O)cc1 (configuration not stated),/,15*,7,/,-28,5
Cc1ccc(S(=O)(=O)CCC(=O)OCC(=O)c2c(C)[nH]c3ccccc23)cc1,-20,20*,-24,0,4,14
Cc1[nH]n(-c2ccccc2)c(=O)c1C(c1cccc([N+](=O)[O-])c1O)c1c(C)[nH]n(-c2ccccc2)c1=O,0,24*,-20,0,-5,6
Fc1c(F)c(F)c(/C=N/NC(=S)Nc2cccnc2)c(F)c1F,11,4,-4,-1,-5,/
O=c1/c(=C/c2ccccn2)sc2nc3ccccc3n12,-7,4,-3,0,1,/
CCCCOc1ccc(/C=N/NC(=S)Nc2cc(C)ccc2C)cc1,6,3,/,1,-20,/
COc1ccc(/C=N/Nc2nnc(-c3ccccc3)c(=O)[nH]2)cc1,-8,17*,-14,0,-8,38*
COc1ccc(OC)c2sc(NC(=O)CCS(=O)(=O)c3ccccc3)nc12,/,19*,-10,-4,-7,25*
CCOc1ccc(N=C2SC(C(=O)Nc3ccccc3C#N)C(N)=C2C(=O)Nc2ccc(Cl)cc2)cc1 (configuration not stated),3,19*,-1,-2,-3,24*
O=C(O)/C=C/C(=O)N(Cc1ccc2c(c1)OCO2)C1CC(=O)N(CCc2ccccc2)C1=O (configuration not stated),3,6,-12,-1,0,/
COC(=O)CCCCC1SCC(NC(=O)c2ccccc2)C1=O (configuration not stated),3,17*,-32,-1,8,4
Cc1nc2c(C)cccc2c2c1COC2,/,-2,3,/,5,/
COc1ccc(/C=C2\N=C(c3c(-c4ccccc4)noc3C)OC2=O)cc1OC,9,0,/,2,-3,/
O=C(COC(=O)c1ccc2c(c1Cl)C(=O)c1ccccc1C2=O)NC1CCCCC1,22,9,-15,1,-4,/
CC1CC(=O)C2=C(C1)Nc1ccccc1N(C(=O)COc1ccccc1)C2c1ccco1 (configuration not stated),4,9,-21,1,-26,/
CC(=O)NCCC(=O)Nc1ccc(C(N)=O)cc1,18,23*,3,0,-1,7
Cc1ccc2c(c1)N(CC(=O)NC1CCC(C)CC1)C(=O)CO2 (configuration not stated),6,2,5,1,21,/
CC(=O)N(C(C)=O)c1nc(-c2ccccc2)cn1/N=C/c1cccc([N+](=O)[O-])c1,/,18*,-2,/,-18,24*
O=c1oc2ccccc2c2oc3cc(O)c(O)cc3c12,/,19*,-20,/,-29,22*
